The list is not random: actives were taken first. Their share in the collection is about 11%.
AMA1-RON2 inh: disrupts binding of P. falciparum AMA1 to RON2 | AlphaScreen AMA1-biotinylated RON2 peptide binding | Potency, µM (series often up to 58.2 µM), actives largely listed as inhibitors | 360,000 tested, 0.2% active | AID 720542; note: nearly all actives have a fitted effect of over 45% in size
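AMA1 (3D7) with his tag at 25 nM final met compounds first, then biotinylated RON2 peptide at 25 nM; detection used donor plus acceptor beads, 10 µg/mL apiece, read by AlphaScreen after 30 min at room temperature.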
Pf growth 48h: P. falciparum growth inhibition at 48 hours (one generation); P. falciparum luciferase growth in erythrocytes, 48 h; Potency, µM (titrated, usually from 28.7 µM), hits mostly inhibitors; 310,000 tested, 5.9% active
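A one-generation exposure of luciferase-tagged malaria parasites in RPMI 1640/Albumax erythrocyte culture, 37 C and 5% CO2. Inhibition is inferred from decreased luminescence after adding detection reagent.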
HCV inh: blocks hepatitis C virus. Huh7.5.1 HCVcc-Cre infection, luciferase reporter, 44 h. Potency, µM (highest dose often 41.8 µM), actives largely listed as inhibitors. 340,000 tested, 3.4% active
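Infectious HCV cell culture screen: compound-treated cells (1,000/well, pre-plated 4 h) are infected with HCVcc-Cre at roughly 0.5 moi and grown 44 h. Infection is quantified by luciferase signal after 15 min substrate incubation at room temperature.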
Pf growth 96h: inhibits malaria parasite growth, 96 h; AID 504834; P. falciparum luciferase reporter growth, 96 h; 320,000 tested, 6.9% active; Potency, µM (doses to about 28.7 µM), actives largely listed as inhibitors
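P. falciparum expressing integrated firefly luciferase, in erythrocytes at 2% hematocrit, 0.05% parasitemia, incubated with compounds 96 h at 37 C, 5% CO2. Growth inhibition read as loss of luminescence; two-generation exposure targets delayed-death apicoplast inhibitors.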
A number is an active result; . = inactive; ? = inconclusive; / = no result given; [ ] = another dose, or the depositor's remark. Calls come from the whole dose curve; as a rule, active = well fitted curve in the direction sought with a large enough effect; inconclusive = small, poorly fitted or top-dose-only effect, or another doubt; inactive = no such curve, though single readings can be large; an effect the other way counts as inactive or inconclusive.

SMILES	AMA1-RON2 inh	Pf growth 48h	HCV inh	Pf growth 96h
O=C(Nc1cccc(C(F)(F)F)c1)N1CCC(c2nc(-c3ccc(F)cc3)no2)CC1	.	?	11µM	.
C=CCOC(=O)C1=C(C)OC(N)=C(C#N)C1c1ccco1 (centres undefined)	.	.	.	.
C[C@@H](C(=O)Nc1ccc2ccccc2c1)[C@H]1C[C@]1(C)[C@H](NC(=O)c1cnccn1)c1ccccc1	.	2.9µM	?	1.5µM
C=CCn1cc(/C=N\NC(=O)c2cc3c(ccc4ccccc43)o2)c2ccccc21	.	?	10µM	.
Cn1nnnc1Sc1ncnc2scc(-c3ccc([N+](=O)[O-])cc3)c12	/	13µM	/	3.7µM
COc1ccc(N2C(=O)CC(N(C)CCc3ccc(OC)c(OC)c3)C2=O)cc1 (centres undefined)	.	9.3µM	.	.
COc1ccc(CCNC(=S)Nc2ccccc2)cc1	.	10µM	?	?
CCOC(=O)c1c(NC(=O)COC(=O)C2CCC2)sc(C(=O)N(C)C)c1C	.	.	.	.
O=C(CCNS(=O)(=O)c1ccc(Br)cc1)NCc1ccco1	.	.	.	.
O=C(NCc1ccccn1)C(C(=O)c1ccc(F)cc1)n1ccccc1=O (centres undefined)	.	.	.	13µM
CCC(=O)Nc1ccc(C(=O)OCc2ccccc2)cc1	.	.	.	.
COc1cccc(/C=N/Nc2cc(-n3nc(C)cc3-c3ccccc3)ncn2)c1O	.	5.86µM	5.62µM	.
CCN1/C(=C/c2sc(-c3ccccc3C)c[n+]2C)Sc2ccccc21	.	?	3.5µM	.
O=C(NCC(c1cccs1)N1CCOCC1)c1cn(-c2ccccc2)nc1-c1ccc(F)cc1 (centres undefined)	.	?	?	?
Cc1sc2c(c1C)C(c1cccs1)=NCC(=O)N2CC(=O)NCc1cccs1	.	?	?	/
CCOC(=O)N1CCC(NC(=O)c2cc(S(=O)(=O)N3CCCC3)cn2C)CC1	.	7.4µM	.	0.41µM
CCC(C)C(=O)OC1CCC=C2C=CC(C)C(CCC3CC(O)CC(=O)O3)C21 (centres undefined)	.	/	.	/
CCOC(=O)c1c(S(=O)(=O)NCC(=O)Nc2ccccc2)c(C)n(C)c1C	.	.	.	.
O=C(N/N=C/c1ccc(-c2cccc([N+](=O)[O-])c2)o1)c1ccc([N+](=O)[O-])cc1	.	?	10µM	.
O=C(CC(c1ccccc1)c1ccccc1)Nc1ncn[nH]1	.	.	.	.
Cc1cc(C)c2[nH]c(O)c(N=NC(=S)NCC3CCCO3)c2c1 (centres undefined)	.	?	.	?
CCOC(=O)c1ccccc1NC(=S)N1CC(C)CC(C)C1 (centres undefined)	.[2.32 µM]	2.9µM	.	?
C=CCn1c(SCC(=O)Nc2ccc(F)cc2F)nc2c([nH]c3ccccc32)c1=O	.	.	.	.
COCCn1c(SCC(=O)Nc2ccccc2OC)nc2c([nH]c3ccccc32)c1=O	.	?	.	9.28µM
CCn1c(-c2cc(-c3cc(OC)ccc3OC)nc3ccccc23)n[nH]c1=S	?	/	.	0.37µM
SMILES	AMA1-RON2 inh	Pf growth 48h	HCV inh	Pf growth 96h
COc1ccc(S(=O)(=O)NCc2cc(-c3ccccc3Cl)no2)cc1	.	10µM	.	.
CC1(C(=O)NS(=O)(=O)c2ccccc2Cl)CCN1C(=O)c1ccccc1CCc1ccccc1 (centres undefined)	.	/	/	/
CNC(=S)Nc1ccc(N2CCCC2)c(S(=O)(=O)Nc2ccc(OC)cc2)c1	.	/	.	/
Cc1ccc(S(=O)(=O)N2CCC(=O)N(CCO)CC2)cc1	.	.	.	.
CC(C)C(=O)N1CCN(c2ccc([N+](=O)[O-])c(NC(C)c3ccccc3)c2)CC1 (centres undefined)	.	9.3µM	?	.
COc1cccc(CNC(=O)CC2C(=O)NCCN2Cc2ccoc2)c1OC (centres undefined)	.	?	.	12µM
CCNC(=S)N/N=C/c1cccs1	.	/	.	4.65µM
CCOC(=O)c1ccccc1NC(=O)c1c(F)c(F)c(F)c(F)c1F	.	.	10µM	.
CC(=O)c1sc(NC(=O)COc2ccc([N+](=O)[O-])cc2)nc1C	.	.	.	14.7µM
COC(=O)c1sc(SC)c2c1CC(C)(C)C/C2=N/O	.	.	.	.
CN(Cc1ccccc1)C(=O)c1ccc(NC(=O)C2=CSCCO2)cc1	.	.	.	?
O=C1NCCc2c1[nH]c1ccccc21	.	.	.	.
Cc1ccc(S(=O)(=O)/C(C#N)=C/c2c(N3CCOCC3)nc3c(C)cccn3c2=O)cc1	.	2.1µM	.	.
Cc1ccc(NC(=O)c2cc(S(=O)(=O)N3CCCC3)c[nH]2)c(C)c1	.	.	.	.
CCCOP(=O)(OCCC)c1c([N+](=O)[O-])cc(C(F)(F)F)cc1[N+](=O)[O-]	.	/	.	9.3µM
COc1ccc(-c2ccc(-c3cc(=O)oc4cc(OC)c(OC)c(OC)c34)cc2)cc1	.	/	.	/
CCc1c(C)nc2cc(-c3cccc(Br)c3)[nH]n2c1=O	.	?	?	.
CCn1cc(C(=O)N[C@H](C(=O)NCCO)C(C)C)c(=O)c2cc3c(cc21)OCO3	.	.	.	.
CC(C)C(OC(=O)c1nsc(Cl)c1Cl)C(=O)NCC1CCCO1 (centres undefined)	.	.	.	.
CN(CC(=O)Nc1ccc(F)c(F)c1F)C(=O)CCN1C(=O)C2CCCCC2C1=O (centres undefined)	.	.	.	.
COc1ccc(/C=C2\SC(=Nc3ccccc3OC)NC2=O)cc1	.	0.33µM	?	.
O=C(O)C(C=C(Cl)Cl)N1CCOCC1 (centres undefined)	.	/	.	/
N#Cc1nc(-c2ccc(OCc3ccc(Cl)cc3)cc2)oc1N1CCC(C(N)=O)CC1	.	/	?	.
O=C(Nc1c(F)cccc1F)c1cnc(N2CCN(c3ccccn3)CC2)c2ccccc12	.	?	13µM	?
CCNC(=S)N1CCn2c(nc3ccccc32)C1	.	.	.	.
SMILES	AMA1-RON2 inh	Pf growth 48h	HCV inh	Pf growth 96h
COc1cc(CNC(=O)c2cc(-c3ccc(F)cc3OC)n[nH]2)cc(OC)c1	.	/	/	/
O=C(CCC(=O)N1CCOCC1)Nc1ccc(Cl)c(Cl)c1	.	.	.	.
CC(C)(CNS(=O)(=O)c1ccc2ccccc2c1)N1CCOCC1	.	.	.	?
O=S(=O)(c1ccc(OCC(O)CNCc2ccco2)c(Cl)c1)N1CCOCC1 (centres undefined)	.	8.3µM	.	?
COc1ccc(COc2cc(-c3cccc(OC)c3)nc3ccc(NC(=O)c4ccc(Cl)cc4)cc23)cc1	.	2.08µM	.[8.37 µM]	3.7µM
O=C(O)c1cccc2c1C(=O)c1ccc(N3CCN(Cc4ccc5c(c4)OCO5)CC3)cc1S2(=O)=O	.	/	/	/
O=C(O)CCC(=O)N1CCC(n2nnc3cc(C(F)(F)F)ccc32)CC1	.	2.08µM	.	.
CCN1C(=O)/C(=C\N(C(C)=O)c2ccccc2)OC1=S	.	.	?	12µM
COc1ccc([C@H]2CC(=O)C=C(c3cc4ccccc4c4ccccc34)C2)cc1	.	.	?	?
CC(=O)CC1c2cc(F)ccc2C=C(c2ccsc2)N1c1ccc(-c2cccnc2)cc1 (centres undefined)	.	/	/	/
CCOc1cc(S(=O)(=O)N2CCN(Cc3ccccc3)CC2)ccc1Br	.	.	.	.
